From PubChem BioAssay
Sampled rows, rich in hits. Any-hit rate of the full collection: about 2%.
Neddyl block: inhibitors of cullin neddylation, primary screen, biochemical, TR-FRET, uHTS, NAE and Ubc12 | inhibition, % at 25 µM | 360,000 tested, 0.58% active | AID 651699, 2012; in the data active = inhibition above about 36%
NPR1 activator: GC-A stimulated cGMP production enhancers – HEK293 GC-A cells, cGMP TR-FRET, EC30 ANP, primary screen. Atrial natriuretic peptide receptor 1 (Homo sapiens), P16066. 0% at EC30 ANP, 100% saturating ANP. activation, % at 10 µM. 370,000 tested, 0.14% active. AID 1671463, 2021; in the data active = activation above about 40%
GC-B act: human GC-B receptor activators, primary screen, HEK293 GC-B cells, cGMP TR-FRET, EC30 CNP. activation, % at 10 µM. Atrial natriuretic peptide receptor 2 (Homo sapiens), P20594. 370,000 tested, 0.11% active. 0% at EC30 CNP, 100% saturating CNP;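 active = activation at 10 µM reaching about 35% in either raw or pattern-adjusted values, limit read from the data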
PfG6PD inh: PfG6PD enzyme inhibitors, primary screen, biochemical, fluorescence intensity, uHTS; glucose-6-phosphate dehydrogenase-6-phosphogluconolactonase (Plasmodium falciparum 3D7); PfGluPho enzyme, NADPH resazurin-diaphorase fluorescence; inhibition, % at 20 µM; 350,000 tested, 0.78% active; AID 504690, 2011;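 active = inhibition reaching at least a set limit at 20 µM in the primary screen, cut at about 59% in these data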
A3G deaminase: APOBEC3G DNA deaminase inhibitors, primary screen, biochemical, fluorescence, single-stranded DNA substrate, uHTS; 330,000 tested, 0.28% active; recombinant A3G, ssDNA deamination FAM/TAMRA fluorescence; inhibition, % at 20 µM;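 active = inhibition of at least 40% at 20 µM, with no more than 30% in the related APOBEC3A deaminase screen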
Target sequence (Q9HC16 whole entry, looked up): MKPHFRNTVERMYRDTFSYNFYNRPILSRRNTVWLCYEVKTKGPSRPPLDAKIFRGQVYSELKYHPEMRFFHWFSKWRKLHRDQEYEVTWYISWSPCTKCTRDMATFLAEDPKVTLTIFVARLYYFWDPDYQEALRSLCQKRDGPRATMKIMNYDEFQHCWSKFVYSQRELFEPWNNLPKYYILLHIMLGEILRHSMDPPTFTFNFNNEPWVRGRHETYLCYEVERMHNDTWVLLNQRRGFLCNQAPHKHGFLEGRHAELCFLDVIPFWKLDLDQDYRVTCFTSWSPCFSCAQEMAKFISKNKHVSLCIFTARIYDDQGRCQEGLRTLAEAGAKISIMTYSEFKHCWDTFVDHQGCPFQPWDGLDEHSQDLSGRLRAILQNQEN
A3A deaminase: APOBEC3A ssDNA deaminase inhibitors, primary screen, selectivity assay for APOBEC3G inhibitor project, biochemical, FAM/TAMRA oligo cleavage fluorescence; DNA dC->dU-editing enzyme APOBEC-3A (Homo sapiens), P31941; recombinant A3A, FAM/TAMRA ssDNA deamination fluorescence; inhibition, % at 20 µM; 330,000 tested, 0.41% active; AID 493011, 2011;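 active = at least 40% inhibition at 20 µM here, with at most 30% in a related deaminase screen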
Target sequence (P31941 whole entry, looked up): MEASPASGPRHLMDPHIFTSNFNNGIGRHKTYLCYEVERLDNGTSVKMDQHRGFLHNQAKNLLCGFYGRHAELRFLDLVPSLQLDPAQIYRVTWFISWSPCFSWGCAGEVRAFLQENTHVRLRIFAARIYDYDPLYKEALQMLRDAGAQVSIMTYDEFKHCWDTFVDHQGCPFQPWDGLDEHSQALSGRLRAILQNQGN
Neddyl conf: blockade of NEDD8 conjugation to cullin – biochemical, TR-FRET, single concentration, confirmation. 1,800 tested, 13% active. TR-FRET cullin neddylation biochemical assay. calls only at 25 µM. shares compounds with Neddyl block; in the data active = inhibition above about 40%;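 note: neddylation substrate is the cullin 1 ring ligase complex with SKP2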
Numbers stand for hits; – = inactive; · = not tested or not shown; + = active, no number.

SMILES | Neddyl block | NPR1 activator | GC-B act | PfG6PD inh | A3G deaminase | A3A deaminase | Neddyl conf
CCN1CCN(S(=O)(=O)c2ccc(Cl)c(C(=O)N(C)C3CCCCC3)c2)CC1 | – | – | – | – | · | · | ·
Cc1ccc(C(=O)Nc2ccc3nc(C)sc3c2)s1 | – | – | – | – | – | – | ·
N#Cc1nc(-c2ccco2)oc1N1CCc2ccccc2C1 | 45 | – | – | – | – | – | –
Cc1cc(N2CCN(C)CC2)nc2ccc(NC(=O)CCC(=O)NCCc3ccc(Cl)cc3)cc12 | 41.7 | – | – | – | – | – | –
O=C(CNC(=O)c1ccccc1)NCC(=O)OCC(=O)c1ccc(F)cc1 | – | – | – | – | – | – | ·
Cc1nc2ccc(Br)cc2c(-c2ccccc2)c1C(=O)O | – | 44.3 | – | – | – | – | ·
Cc1onc(-c2ccccc2)c1C(=O)Nc1ccc2c(C)cc(=O)oc2c1 | 40.6 | – | – | – | – | – | –
Cc1ccccc1Nc1c(-c2cccnc2)nc2ccccn12 | 39.4 | – | – | – | – | – | –
CCN1CCCC1CNC(=O)c1ccc2c(=O)n(CCOC)c(=O)[nH]c2c1 (stereo unspecified) | 44.1 | – | – | – | – | – | –
Cc1c(C(C)NC(=O)c2cc(COc3cccc4cnccc34)on2)cnn1C (stereo unspecified) | 55.5 | – | – | – | – | – | +
C#CCNC(=O)C[C@H]1C[C@@]2(C(=O)OC)C(=C[C@H](C3CCCC3)O[C@@H]2C)N(CCc2ccc(OC)c(OC)c2)C1=O | · | – | – | · | · | · | ·
O=c1oc(-c2ccccc2)cc2ccccc12 | – | – | – | · | · | · | ·
COc1ccccc1N/N=C/c1c(CO)cnc(C)c1O | – | – | – | – | – | – | ·
O=C(NC1CC1c1ccccc1)N1CCC(c2nc3ccc(Cl)cc3[nH]2)CC1 (stereo unspecified) | · | – | – | · | · | · | ·
CC(C)(C)c1ccc(OCC(=O)N/N=C/c2ccc(N3CCOCC3)cc2)cc1 | 54 | – | – | – | – | – | –
Oc1cccc(-c2nc3ccccc3s2)c1 | – | – | – | – | – | – | ·
Cc1ncc(CC(=O)n2cc(C(=O)c3cc(F)ccc3O)cn2)s1 | 41.2 | – | – | – | – | – | –
COc1cc(-c2nc3cnccn3c2Nc2ccccc2)ccc1O | · | – | – | – | – | – | ·
Cc1ccc(-c2cc(C(F)F)nc(S(C)(=O)=O)n2)cc1 | – | 74 | – | – | – | – | ·
Cc1ccc(C)c(OCC(=O)N/N=C/c2ccc(N3CCOCC3)cc2)c1 | 48 | – | – | – | · | · | +
CC(C)[C@H](NC(=O)[C@H](C)NC(=O)OC(C)(C)C)C(=O)N1CCC2CCN(Cc3ccccc3)CC21 (stereo partly specified) | · | – | – | · | · | · | ·
Nc1ccc(-c2cc3ccccc3c(=O)o2)cc1 | 45.8 | – | – | – | – | – | –
CCCCCNc1nc(N2CCCC2)c2c(c1C#N)CCN(C)C2 | 44.0 | – | – | – | – | – | –
CN1CC=C(c2ccccc2)N(c2ccc(Cl)cc2)C1=O | · | – | – | · | · | · | ·
CCCCN(C)C(=O)CCC(=O)Nc1ccc2nc(N3CCN(C)CC3)cc(C)c2c1 | 45.2 | – | – | – | – | – | –
SMILES | Neddyl block | NPR1 activator | GC-B act | PfG6PD inh | A3G deaminase | A3A deaminase | Neddyl conf
O=C(Nc1ccc(-n2cnnn2)cc1)c1cn2ccccc2n1 | 52 | – | – | – | – | – | –
O=C(O)CCN1C(=O)/C(=C/c2ccc(F)cc2F)SC1=S | · | – | – | · | · | · | ·
COCCN1C=C(C(=O)OC)C(c2ccc3c(c2)OCO3)C(C(=O)OC)=C1 | 49.9 | – | – | – | – | – | +
COCCn1c(SCC(=O)NC(=O)NC(C)C)nc2ccccc21 | – | 41.7 | – | – | – | – | ·
O=C(CSc1nnc(-c2ccc(Cl)cc2)n1Cc1ccco1)Nc1ccc(S(=O)(=O)Nc2nccs2)cc1 | · | – | – | · | · | · | ·
Cc1cc(C)c2nc(N3CCN(C)CC3)c(C#N)cc2c1 | 42.0 | – | – | – | – | – | –
Cc1cc(-n2ccnc2)n2c(nc3ccccc32)c1C#N | 43 | – | – | – | – | – | –
CCOc1ccc2oc(=O)cc(C)c2c1 | – | – | – | – | – | – | ·
Cc1onc(-c2ccccc2)c1C(=O)Nc1ncc([N+](=O)[O-])s1 | – | – | – | – | – | – | ·
O=C1CCC[C@H]2C[C@H](NCc3cccc(F)c3)CC[C@]23CCCN13 | · | – | – | · | · | · | ·
COc1cccc(/C=C/C(=O)OCC(=O)NCCC2=CCCCC2)c1OC | 41.1 | – | – | – | – | – | –
CC1(C)CC(N2CCN(Cc3ccccc3)CC2)=CC(=[N+]2CCCCC2)C1 | – | – | – | – | – | – | ·
CCSc1nc(-c2ccccc2)c(-c2ccccc2)n1CC(O)CO (stereo unspecified) | 43.9 | – | – | – | – | – | –
Cc1cccc(C2NC(=O)c3c(sc(C)c3C)N2)c1O (stereo unspecified) | – | – | – | – | – | – | ·
CCOP(=O)(OCC)c1ccc2c(c1)C(=O)c1ccccc1-2 | · | – | – | · | · | · | ·
COC(=O)c1ccc(CN(c2ccccn2)S(=O)(=O)c2ccccc2)cc1 | 41 | – | – | – | · | · | –
O=C(CC1(O)C(=O)Nc2ccccc21)c1ccccc1O (stereo unspecified) | – | – | – | – | – | – | ·
O=C1N=C(N2CCCCC2)SC1=C1CCCC1 | – | – | – | – | – | – | ·
Cn1c(=O)[nH]c(=O)c2c1nc(N1CCCCC1)n2C/C=N/NC(=O)c1cc(Br)ccc1O | 46 | – | – | – | – | – | ·
Cc1sc2nc(SCC(=O)c3ccc(O)c(O)c3)n(C)c(=O)c2c1C | · | – | – | · | · | · | ·
COc1ccc(C2NC3=C(CCC3)C3(C#N)C(OC)(OC)N=C(N)C23C#N)cc1 (stereo unspecified) | 39 | · | · | – | – | – | –
CC1(C)CC(=O)C2=C(C1)c1c(ccc3ccccc13)NC2c1ccc(Br)o1 (stereo unspecified) | 43 | – | – | – | – | – | –
O=C(O)CCSc1ccccn1 | – | – | – | – | – | – | ·
COc1ccc2c(c1)CCCN2C(=O)C1CCCN(S(=O)(=O)c2ccc(C(C)(C)C)cc2)C1 (stereo unspecified) | · | – | – | · | · | · | ·
